Results as given in PubChem BioAssay (NCATS).
Inconclusive results are not listed. Where a call stands in place of a potency, no number is given. Values without a mark were called inactive. Calls of active or inactive are those of the source. Calls come from the whole dose curve; as a rule, active = well fitted inhibition curve with a large enough effect; inconclusive = small, poorly fitted or top-dose-only effect; inactive = flat fitted curve, though single readings scatter. Numbered stars: 1 amine (or outer) side, 2 acyl side, 3 side chain; on linkers, the order of the positions; unused ones are H or OH. Bridge positions count the residues as written; N and C are the ends. Square brackets hold non-standard residues; d marks the D form. Peptide text beside a SMILES is read from it. I, II: the chains in the order shown. Actinocin(9to1) = Cc1c2oc3c(C)ccc(C(=O)[*:1])c3nc-2c(C(=O)[*:2])c(N)c1=O; NMeV = CN[C@H](C(=O)O)C(C)C; Sar = CNCC(=O)O

These compounds were tested on MCC-26 (assay: qHTS assay to identify novel small-molecules to repurpose for Merkel cell carcinoma treatment (AID 1296009; note: nearly all actives have a fitted effect of over 60% in size)). Conditions: MCC and control cell lines, CellTiter-Glo viability, 72 h; series mostly up to 46 µM.
From the text: MCC is a rare and aggressive neuroendocrine skin cancer with limited treatment options. Approximately 80% of MCCs have the Merkel cell polyomavirus (MCPyV) DNA integrated into the host genome (virus-positive: VP-MCC) and viral oncogenes drive oncogenesis. The remaining MCCs are virus-negative (VN-MCC) and are caused by UV mutagenesis. To identify novel treatments for VP-MCC and/or VN-MCC we screened three VP-MCC cell lines (WAGA, MKL-1, MKL-2), three VN-MCC cell lines (MCC-13, MCC-26, UISO), and four immortalized, non-transformed control cell lines (HaCaT, HEK293T, CRL7250, NIH-3T3) against ~2,400 compounds in the NCGC Pharmaceutical Collection (NPC) and ~1,900 compounds in the Mechanism Interrogation PlatE (MiPE). Using cell viability as a readout (CellTiter-Glo assay) we found both overlapping and distinct drugs that can be repurposed for the treatment of VP-MCC and VN-MCC.
A high-throughput screen was conducted in 1536-well white flat bottom plates (Corning) on a Kalypsys robotic system. Cell lines WAGA, MKL-1, MKL-2, MCC-13, MCC-26, UISO, HaCaT, HEK293T, CRL7250, and NIH-3T3 were screened against 2 small molecule annotated drug libraries NPC and MIPE in dose response (8 and 11 pt. respectively) measuring cell viability after 72 hours of incubation. […] A 1,536 pintool (Kalypsys) was used to transfer 23 nL of compound in DMSO to the 1,536-well assay plates. After 72 hr incubation at 37 degree celsius, 2.5 uL of CellTiter-Glo (Promega) was dispensed into each well using a BiorapTR. Plates were incubated at room temperature for 10 min, transferred to a ViewLux (PerkinElmer) and the luminescence was recorded using an exposure time of 2 seconds. Relative luminescence units (RLUs) were normalized to in-plate controls (no cells as a positive (cytotoxicity) control, DMSO as negative control) and the normalized data was processed using NCATS in-house software.
Potency is the fitted concentration of half-maximal effect.

SMILES | Potency | activity change, negative = cytotoxicity
CC(C)(Oc1ccc(Cl)cc1)C(=O)O | inactive | –
COc1c2occc2c(OC)c2c(=O)cc(C)oc12 | inactive | –
OC[C@H]1O[C@@H](n2cnc3c(=S)nc[nH]c32)[C@H](O)[C@@H]1O | inactive | –
C=C(CC)C(=O)c1ccc(OCC(=O)O)c(Cl)c1Cl | inactive | –
Cc1ccc(C(=O)C(C)CN2CCCCC2)cc1 (stereo not given) | inactive | –
COC(=O)C1=C(C)NC(C)=C(C(=O)O[C@@H]2CCCN(Cc3ccccc3)C2)[C@@H]1c1cccc([N+](=O)[O-])c1 | inactive | –
NCCC(O)(P(=O)(O)O)P(=O)(O)O | inactive | –
Cc1nc2n(c(=O)c1CCN1CCC(c3noc4cc(F)ccc34)CC1)CCC[C@H]2O | inactive | –
Cc1ccnc(NS(=O)(=O)c2ccc(N)cc2)n1 | inactive | –
CCN(CC)CCOC(=O)C(c1ccccc1)C1CCCCC1 (stereo not given) | inactive | –
C[n+]1c2cc(N)ccc2cc2ccc(N)cc21 (tested in a mixture with another compound) | 15 µM (active) | –
Nc1nc2ncc(CNc3ccc(C(=O)N[C@@H](CCC(=O)O)C(=O)O)cc3)nc2c(=O)[nH]1 | inactive | –
CCCCOc1ccc(C(=O)CCN2CCCCC2)cc1 | inactive | –
COc1ccc(OC)c(C(O)CNC(=O)CN)c1 (stereo not given) | inactive | –
CCN(CCCCOC(=O)c1ccc(OC)c(OC)c1)C(C)Cc1ccc(OC)cc1 (stereo not given) | inactive | –
O=C(Nc1ccc(Oc2ccc(Cl)cc2)c(Cl)c1)c1cc(I)cc(I)c1O | inactive | –
c1ccc(-c2ccc(C(c3ccccc3)n3ccnc3)cc2)cc1 (stereo not given) | inactive | –
COc1cc(-c2ccc(=O)[nH]n2)ccc1OC(F)F | inactive | –
Cc1onc(-c2c(Cl)cccc2Cl)c1C(=O)N[C@@H]1C(=O)N2[C@@H]1SC(C)(C)[C@@H]2C(=O)O | inactive | –
CCOc1ccc(NC(=O)CC(C)O)cc1 (stereo not given) | inactive | –

SMILES | Potency | activity change, negative = cytotoxicity
CCCC(=O)O[C@]1(C(=O)CO)CC[C@H]2[C@@H]3CCC4=CC(=O)CC[C@]4(C)[C@H]3[C@@H](O)C[C@@]21C | inactive | –
C[C@H](O)C(=O)Nc1c(I)c(C(=O)NC(CO)CO)c(I)c(C(=O)NC(CO)CO)c1I | inactive | –
CCn1cc(C(=O)O)c(=O)c2cnc(N3CCCC3)nc21 | – | -5.4% [at 9.22 µM]
O=C1OC(c2ccc(O)cc2)(c2ccc(O)cc2)c2ccccc21 | inactive | –
CO/N=C1\CN(c2nc3c(cc2F)c(=O)c(C(=O)O)cn3C2CC2)CC1CN (stereo not given) | inactive | –
CC1(C)OC[C@@H](COC(=O)CCc2ccc(OC[C@@H](O)CNCCNC(=O)N3CCOCC3)cc2)O1 | inactive | –
Cc1c2oc3c(C)ccc(C(=O)N[C@@H]4C(=O)N[C@H](C(C)C)C(=O)N5CCC[C@H]5C(=O)N(C)CC(=O)N(C)[C@@H](C(C)C)C(=O)O[C@@H]4C)c3nc-2c(C(=O)N[C@@H]2C(=O)N[C@H](C(C)C)C(=O)N3CCC[C@H]3C(=O)N(C)CC(=O)N(C)[C@@H](C(C)C)C(=O)O[C@@H]2C)c(N)c1=O (I: T[dV]P[Sar][NMeV] / II: T[dV]P[Sar][NMeV]; ester I:1-I:C, II:1-II:C; linker I:N-II:N via Actinocin(9to1)) | 0.0211 µM (active) | –
Cc1cccn2c(=O)c(-c3nnn[nH]3)cnc12 | inactive | –
NC[C@H]1O[C@H](O[C@H]2[C@H](O[C@@H]3O[C@H](CO)[C@@H](O)[C@H]3O)C(O)[C@H](N)C[C@@H]2N)[C@H](N)[C@@H](O)[C@@H]1O (stereo not given in full) | – | 5.57% [at 9.22 µM]
C[C@H]1[C@H](NC(=O)/C(=N/OC(C)(C)C(=O)O)c2csc(N)n2)C(=O)N1S(=O)(=O)O (stereo in doubt) | inactive | –
O=C(N/N=C/c1ccccc1O)c1ccncc1 | 9.44 µM (active) | –
NC(=O)CC[C@@H]1NC(=O)[C@H](Cc2ccccc2)NC(=O)[C@H](Cc2ccc(O)cc2)NC(=O)CCSSC[C@@H](C(=O)N2CCC[C@H]2C(=O)N[C@@H](CCCN=C(N)N)C(=O)NCC(N)=O)NC(=O)[C@H](CC(N)=O)NC1=O | inactive | –
CNC(=O)CN(CCN(CCN(CC(=O)[O-])CC(=O)NC)CC(=O)[O-])CC(=O)[O-].O.[Gd+3] | inactive | –
OC(CCN1CCCCC1)(c1ccccc1)c1ccccc1 | inactive | –
NCCc1ccn[nH]1 | inactive | –
C[C@@H]1C[C@H]2[C@@H]3C[C@H](F)C4=CC(=O)C(Cl)=C[C@]4(C)[C@@]3(F)[C@@H](O)C[C@]2(C)[C@@]1(O)C(=O)CO | inactive | –
CN1CCC[C@@H]1c1cccnc1 | inactive | –
CC(Cc1cccc(C(F)(F)F)c1)NCCOC(=O)c1ccccc1 (stereo not given) | inactive | –
CCCCCCc1ccc(O)cc1O | inactive | –
CCCCCCCCCCCCCCNCCO | inactive | –
